Results published in PubChem BioAssay (NCATS).
Records with an inconclusive call do not appear. Where a call stands in place of a potency, no number is given. Unmarked numbers belong to inactive results. The source made the active and inactive calls. Calls come from the whole dose curve; as a rule, active = well fitted inhibition curve with a large enough effect; inconclusive = small, poorly fitted or top-dose-only effect; inactive = flat fitted curve, though single readings scatter.

Test system: MCC-26
Assay: qHTS assay to identify novel small-molecules to repurpose for Merkel cell carcinoma treatment (AID 1296009); note: nearly all actives have a fitted effect of over 60% in size
Settings: MCC and control cell lines, CellTiter-Glo viability, 72 h; series mostly up to 46 µM
Text: MCC is a rare and aggressive neuroendocrine skin cancer with limited treatment options. Approximately 80% of MCCs have the Merkel cell polyomavirus (MCPyV) DNA integrated into the host genome (virus-positive: VP-MCC) and viral oncogenes drive oncogenesis. The remaining MCCs are virus-negative (VN-MCC) and are caused by UV mutagenesis. To identify novel treatments for VP-MCC and/or VN-MCC we screened three VP-MCC cell lines (WAGA, MKL-1, MKL-2), three VN-MCC cell lines (MCC-13, MCC-26, UISO), and four immortalized, non-transformed control cell lines (HaCaT, HEK293T, CRL7250, NIH-3T3) against ~2,400 compounds in the NCGC Pharmaceutical Collection (NPC) and ~1,900 compounds in the Mechanism Interrogation PlatE (MiPE). Using cell viability as a readout (CellTiter-Glo assay) we found both overlapping and distinct drugs that can be repurposed for the treatment of VP-MCC and VN-MCC.
A high-throughput screen was conducted in 1536-well white flat bottom plates (Corning) on a Kalypsys robotic system. Cell lines WAGA, MKL-1, MKL-2, MCC-13, MCC-26, UISO, HaCaT, HEK293T, CRL7250, and NIH-3T3 were screened against 2 small molecule annotated drug libraries NPC and MIPE in dose response (8 and 11 pt. respectively) measuring cell viability after 72 hours of incubation. […] A 1,536 pintool (Kalypsys) was used to transfer 23 nL of compound in DMSO to the 1,536-well assay plates. After 72 hr incubation at 37 degree celsius, 2.5 uL of CellTiter-Glo (Promega) was dispensed into each well using a BiorapTR. Plates were incubated at room temperature for 10 min, transferred to a ViewLux (PerkinElmer) and the luminescence was recorded using an exposure time of 2 seconds. Relative luminescence units (RLUs) were normalized to in-plate controls (no cells as a positive (cytotoxicity) control, DMSO as negative control) and the normalized data was processed using NCATS in-house software.
Potency is the fitted concentration of half-maximal effect.

Q: Which Potency does the source give for `C[C@@H]1COC(Nc2ccc3ncnc(Nc4ccc(OCc5nccs5)c(Cl)c4)c3c2)=N1` here?
A: inactive

Q: For `CC1COC2(CCN(c3nc(=O)c4cc(C(F)(F)F)cc([N+](=O)[O-])c4s3)CC2)O1` (stereo not given), which Potency is on record?
A: inactive

Q: Which Potency does the source give for `Cc1nc2ccc(CN(C)c3ccc(C(=O)N[C@@H](CCC(=O)O)C(=O)O)s3)cc2c(=O)[nH]1` here?
A: inactive

Q: How did the Potency turn out when `C[C@@H]1CN(CC(=O)Nc2ccc3c(c2)Cc2cccc(-c4cc(=O)cc(N5CCOCC5)o4)c2S3)C[C@H](C)O1` was run?
A: inactive

Q: `CCCNC(=O)Nc1ccc(Oc2ncnc3cc(OC)c(OC)cc23)cc1Cl` was tested. Which Potency did it give?
A: inactive

Q: `CC=CC1=C(C(=O)O)N2C(=O)[C@H](NC(=O)[C@H](N)c3ccc(O)cc3)[C@@H]2SC1` was tested. Which Potency did it give?
A: inactive

Q: For `Cc1cn2c(-c3cn[nH]c3)cnc2c(Nc2ccc(C(=O)N3CCNCC3)cc2F)n1`, which Potency is on record?
A: inactive

Q: For `C=C1C(=CC=C2CCC[C@]3(C)[C@@H]([C@H](C)C=C[C@H](C)C(C)C)CC[C@@H]23)C[C@@H](O)C[C@@H]1O`, which Potency is on record?
A: 14.8 µM (active)

Q: How did the Potency turn out when `CCOc1ccccc1OCCNC(C)Cc1ccc(OC)c(S(N)(=O)=O)c1` (stereo not given) was run?
A: inactive

Q: Which Potency does the source give for `COc1cccc2nc(-c3cccs3)nc(NN3C(=O)C=C(C)C3=O)c12` here?
A: inactive

Q: With `NC(=O)Nc1cc(-c2cccc(F)c2)sc1C(=O)N[C@H]1CCCNC1` as the compound, how does the Potency read?
A: 11.8 µM (active)

Q: `CC(C)(C)c1cc(NC(=O)Nc2ccc(-c3cn4c(n3)sc3cc(OCCN5CCOCC5)ccc34)cc2)no1` was tested. Which Potency did it give?
A: inactive

Q: Which Potency does the source give for `Clc1cccc(-n2nnnc2NCc2ccccc2Oc2ccccn2)c1Cl` here?
A: inactive

Q: For `CC(O)C1C(=O)N2C(C(=O)O)=C(SC3CNC(C(=O)N(C)C)C3)C(C)C12` (stereo not given), which Potency is on record?
A: inactive

Q: With `CCOc1cc2ncc(C#N)c(Nc3ccc(F)c(Cl)c3)c2cc1NC(=O)C=CCN(C)C` as the compound, how does the Potency read?
A: 14.8 µM (active)

Q: Which Potency does the source give for `O=C(O)c1ccc2c(c1)nc(Nc1cccc(Cl)c1)c1ccncc12` here?
A: inactive

Q: Which Potency does the source give for `Cc1ccc2nc(NC(=O)CSc3nc4c(c(=O)n3-c3ccccc3)SCC4)sc2c1` here?
A: inactive

Q: `Nc1nc(NCCNc2ncc(-n3ccnc3)c(-c3ccc(Cl)cc3Cl)n2)ccc1[N+](=O)[O-]` was tested. Which Potency did it give?
A: inactive

Q: With `CCc1c2c(nc3ccc(O)cc13)-c1cc3c(c(=O)n1C2)COC(=O)[C@]3(O)CC` as the compound, how does the Potency read?
A: 0.0372 µM (active)

Q: `O=C(O)C1(Cc2cccc(Nc3nccs3)n2)CCC(Oc2cccc(Cl)c2F)CC1` (stereo not given) was tested. Which Potency did it give?
A: inactive

Q: For `COc1ccc(C=Cc2cc(OC)c(OC)c(OC)c2)cc1O`, which Potency is on record?
A: inactive

Q: How did the Potency turn out when `COc1cccc(Nc2c(C(N)=O)cnc3c(C)cc(S(=O)(=O)c4cccc(C(=O)N(C)C)c4)cc23)c1` was run?
A: inactive

Q: `CC1(C)O[C@@H]2C[C@@H]3[C@H]4C[C@@H](F)C5=CC(=O)C=C[C@]5(C)[C@@]4(F)[C@@H](O)C[C@]3(C)[C@]2(C(=O)CO)O1` was tested. Which Potency did it give?
A: inactive

Q: How did the Potency turn out when `Cc1[nH]nc2ccc(-c3cncc(OC[C@@H](N)Cc4ccccc4)c3)cc12` was run?
A: 6.62 µM (active)

Q: Which activity change, negative = cytotoxicity does the source give for `COc1ccc(CC2c3cc(OC)c(OC)cc3CC[N+]2(C)CCC(=O)OCCCCCOC(=O)CC[N+]2(C)CCc3cc(OC)c(OC)cc3C2Cc2ccc(OC)c(OC)c2)cc1OC` (stereo not given) here?
A: 2.59% [at 9.22 µM]

Q: Which Potency does the source give for `COc1cc2c(Oc3ccc(-c4cnc(Nc5ccc(F)cc5)n(C)c4=O)cc3F)ccnc2cc1OCCCN1CCOCC1` here?
A: 7.43 µM (active)

Q: For `Cc1ccc(CN2CCNCC2)cc1NC(=O)CNc1ccc(F)c(F)c1`, which Potency is on record?
A: inactive

Q: With `CC(C)c1ccccc1Cc1cc(C(=O)Nc2ccc(S(=O)(=O)c3ccccc3C(C)(C)C)cc2)c(O)c(O)c1O` as the compound, how does the Potency read?
A: inactive

Q: Which Potency does the source give for `COc1cc2ncn(-c3cc(OCc4ccccc4C(F)(F)F)c(C(N)=O)s3)c2cc1OC` here?
A: inactive

Q: How did the Potency turn out when `CC(C)C[C@H](NC(=O)CNC(=O)c1cc(Cl)ccc1Cl)B(O)O` was run?
A: 0.526 µM (active)

Q: For `C#Cc1cccc(Nc2ncnc3cc(OC)c(OCCCCCCC(=O)NO)cc23)c1`, which Potency is on record?
A: 10.5 µM (active)

Q: Which Potency does the source give for `Cc1cc(Nc2nc(N[C@@H](C)c3ccc(F)cc3)c(C#N)cc2F)n[nH]1` here?
A: 7.43 µM (active)

Q: For `Nc1ccc(C(=O)c2cc3c(ccc4ccccc43)[nH]2)cc1`, which Potency is on record?
A: inactive

Q: For `Nc1ccc(S(=O)(=O)Nc2ncccn2)cc1`, which Potency is on record?
A: inactive

Q: `C=CCn1c(=O)c2cnc(Nc3ccc(N4CCN(C)CC4)cc3)nc2n1-c1cccc(C(C)(C)O)n1` was tested. Which Potency did it give?
A: 4.69 µM (active)

Q: For `COc1cc2ncnc(Nc3ccc(F)c(Cl)c3)c2cc1NC(=O)C=CCN1CCCCC1`, which Potency is on record?
A: inactive

Q: With `Cc1c(C)n(Cc2ccc(-c3ccccc3C(=O)O)cc2)c2ccc(C(=O)N[C@@H](C)c3ccc([N+](=O)[O-])cc3)cc12` as the compound, how does the Potency read?
A: inactive

Q: `O=C(CCCCCCC(=O)Nc1ccc([C@H]2O[C@@H](CSc3nc(-c4ccccc4)c(-c4ccccc4)o3)C[C@@H](c3ccc(CO)cc3)O2)cc1)NO` was tested. Which Potency did it give?
A: 23.5 µM (active)

Q: Which Potency does the source give for `O=C(C=Cc1cccnc1)NCCCCC1CCN(C(=O)c2ccccc2)CC1` here?
A: 0.0209 µM (active)

Q: How did the Potency turn out when `C=CC(=O)Nc1cccc(Oc2nc(Nc3ccc(N4CCN(C)CC4)cc3OC)ncc2Cl)c1` was run?
A: 11.8 µM (active)
